These results are taken from ChEMBL document CHEMBL3988442, “University of Dundee, Small-Polar-MMV Screening Library” (2021).

What all share (parameters): scale not given: direction of the effect not stated beside the values
Experiment [1] deals with Protein translocase subunit SecA (Escherichia coli (strain K12)) (UniProt P10408). Description: Assay to Identify E. coli SecA ATPase Inhibitors. The format is functional. To be noted: 30 µM.
Experiment [2] concerns the target T1, Ubiquitin-activating enzyme e1, putative (Leishmania donovani (strain BPK282A1)) (UniProt E9BSI1).
T1 sequence (whole entry): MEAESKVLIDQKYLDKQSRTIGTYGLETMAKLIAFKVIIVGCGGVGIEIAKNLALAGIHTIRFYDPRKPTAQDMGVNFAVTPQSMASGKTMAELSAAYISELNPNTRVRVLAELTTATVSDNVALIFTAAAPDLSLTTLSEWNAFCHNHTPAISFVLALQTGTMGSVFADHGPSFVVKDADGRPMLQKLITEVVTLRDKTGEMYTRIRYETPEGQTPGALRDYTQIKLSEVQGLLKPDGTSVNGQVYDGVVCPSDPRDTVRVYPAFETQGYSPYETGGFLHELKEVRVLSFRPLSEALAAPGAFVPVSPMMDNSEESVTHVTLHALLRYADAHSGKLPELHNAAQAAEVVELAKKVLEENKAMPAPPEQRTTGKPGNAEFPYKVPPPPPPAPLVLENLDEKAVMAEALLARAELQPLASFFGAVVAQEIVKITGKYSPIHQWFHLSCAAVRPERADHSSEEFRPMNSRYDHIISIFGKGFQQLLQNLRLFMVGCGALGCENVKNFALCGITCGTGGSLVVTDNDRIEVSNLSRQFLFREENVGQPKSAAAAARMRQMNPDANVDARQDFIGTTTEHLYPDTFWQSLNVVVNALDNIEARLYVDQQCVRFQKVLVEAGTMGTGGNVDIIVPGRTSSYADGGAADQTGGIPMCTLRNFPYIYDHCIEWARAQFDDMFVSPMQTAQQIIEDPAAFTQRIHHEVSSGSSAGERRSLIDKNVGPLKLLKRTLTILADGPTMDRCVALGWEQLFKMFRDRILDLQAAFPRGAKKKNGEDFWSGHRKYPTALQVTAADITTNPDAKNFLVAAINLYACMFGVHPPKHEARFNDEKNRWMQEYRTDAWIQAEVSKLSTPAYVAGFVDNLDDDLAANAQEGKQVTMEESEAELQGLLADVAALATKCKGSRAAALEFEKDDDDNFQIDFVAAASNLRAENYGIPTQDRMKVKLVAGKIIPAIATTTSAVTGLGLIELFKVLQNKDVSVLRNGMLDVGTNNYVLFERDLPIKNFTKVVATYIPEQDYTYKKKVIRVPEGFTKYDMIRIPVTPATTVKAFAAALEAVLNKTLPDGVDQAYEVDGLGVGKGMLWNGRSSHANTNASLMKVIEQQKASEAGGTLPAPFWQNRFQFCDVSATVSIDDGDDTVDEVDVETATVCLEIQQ
The experiment in a line: Leishmania donovani Ubiquitin Activating Enzyme (LdE1). Format: functional. Conditions: 30 µM.

The target in experiment [3] is AMP-activated protein kinase, AMPK (Homo sapiens) (UniProt P54646+O43741+P54619+Q9UGJ0+Q9Y478+Q13131+Q9UGI9). The experiment in a line: AMP-dependent Kinase enzyme assay. An in vitro enzyme assay that detects ADP turnover that is directly proportional to AMPK activity. This uses naive AMPK that is activated during the assay with MK-8722. The format is functional. To be noted: 30 µM.

Experiment [4] concerns the target Sialic acid-binding Ig-like lectin 9 (Homo sapiens) (UniProt Q9Y336). Description: Hs-Siglec9 ALPHAscreen SOP 20170721. To be noted: 10 µM. For orientation: In Alpha technology, singlet oxygen from a donor bead excites a nearby acceptor bead.
The subject of experiment [5] is Trypanosoma cruzi. The experiment in a line: Trypanosoma cruzi phosphomannomutase and mannose-1-phosphate guanylyltransferase assay. The format is functional. Conditions: 10 µM.
Experiment [6] concerns the target T2, Arginase-2, mitochondrial (Homo sapiens) (UniProt P78540).
T2 sequence (whole entry): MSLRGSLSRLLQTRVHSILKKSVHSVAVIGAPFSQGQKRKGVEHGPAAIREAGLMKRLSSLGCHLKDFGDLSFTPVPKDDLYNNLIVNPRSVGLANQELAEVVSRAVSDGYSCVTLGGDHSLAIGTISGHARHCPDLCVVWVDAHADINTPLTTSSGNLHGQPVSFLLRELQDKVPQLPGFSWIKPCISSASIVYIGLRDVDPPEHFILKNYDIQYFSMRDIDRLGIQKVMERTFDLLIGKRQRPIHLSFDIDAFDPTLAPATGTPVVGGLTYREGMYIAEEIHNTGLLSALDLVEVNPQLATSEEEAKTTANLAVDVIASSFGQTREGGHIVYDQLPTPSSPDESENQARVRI
The experiment in a line: in vitro enzyme assay to detect the production of urea directly proportional to the activity of Arginase II. Further: in the data most compounds retested in dose-response had high values. Format: functional. To be noted: 33.3 µM.

In experiment [7] the target is T3, Proteasome subunit beta (Trypanosoma cruzi) (UniProt O96673).
T3 sequence (whole entry): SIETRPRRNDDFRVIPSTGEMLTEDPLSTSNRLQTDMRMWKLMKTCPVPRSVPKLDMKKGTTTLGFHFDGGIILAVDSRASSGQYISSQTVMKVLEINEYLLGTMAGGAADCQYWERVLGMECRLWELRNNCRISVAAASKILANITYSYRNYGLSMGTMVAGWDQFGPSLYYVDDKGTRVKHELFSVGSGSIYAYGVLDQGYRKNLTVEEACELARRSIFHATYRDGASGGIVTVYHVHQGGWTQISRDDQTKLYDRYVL
Description: Trypanosoma cruzi proteasome chymotrypsin-like activity (TcProtChymo) assay. Further: in the data most compounds retested in dose-response had high values. Format: functional. To be noted: 9.37 µM.

The species entered for experiment [8] is Homo sapiens. Description: To identify inhibition of the IFN signalling (Jak-Stat) pathway via expression of an eGFP reporter gene under the control of an IFN-stimulated response element (ISRE) containing MxA promoter. Format: functional. Conditions: 30 µM. (In general: Reporter assays use an easily measured gene product as a stand-in for the process of interest.)

Experiment [9] has as its target T4, Tyrosyl-tRNA synthetase, putative (Trypanosoma cruzi (strain CL Brener)) (UniProt Q4DSP6).
T4 sequence (whole entry): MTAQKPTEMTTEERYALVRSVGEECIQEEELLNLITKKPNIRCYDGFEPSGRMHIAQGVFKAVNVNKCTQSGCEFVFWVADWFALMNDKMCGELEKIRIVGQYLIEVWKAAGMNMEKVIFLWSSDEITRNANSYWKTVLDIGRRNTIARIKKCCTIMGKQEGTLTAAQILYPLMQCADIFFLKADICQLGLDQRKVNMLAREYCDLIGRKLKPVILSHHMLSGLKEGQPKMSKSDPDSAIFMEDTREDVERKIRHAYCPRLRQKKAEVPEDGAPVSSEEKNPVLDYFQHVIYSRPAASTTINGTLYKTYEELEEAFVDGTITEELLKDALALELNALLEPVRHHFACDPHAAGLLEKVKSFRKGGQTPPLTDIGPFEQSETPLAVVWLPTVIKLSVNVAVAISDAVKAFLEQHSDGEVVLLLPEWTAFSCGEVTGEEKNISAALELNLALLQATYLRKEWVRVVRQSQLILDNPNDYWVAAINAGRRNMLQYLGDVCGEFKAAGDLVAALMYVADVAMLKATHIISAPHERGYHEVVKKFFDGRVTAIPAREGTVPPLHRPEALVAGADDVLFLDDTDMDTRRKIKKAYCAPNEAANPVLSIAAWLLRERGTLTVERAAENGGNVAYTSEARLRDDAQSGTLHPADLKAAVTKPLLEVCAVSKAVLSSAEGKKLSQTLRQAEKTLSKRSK
Description: Trypanosoma cruzi tyrosyl tRNA synthetase (TcYRS) _High Tyrosine SOP. Further: in the data most compounds retested in dose-response had high values. Format: functional. Conditions: 30 µM.

In experiment [10] the target is T4, Tyrosyl-tRNA synthetase, putative (Trypanosoma cruzi (strain CL Brener)). The experiment in a line: Trypanosoma cruzi tyrosyl tRNA synthetase (TcYRS) SOP. Format: functional. To be noted: 30 µM.
Experiment [11] has as its target Chromo domain-containing protein 1 (Saccharomyces cerevisiae (strain ATCC 204508 / S288c) (Baker's yeast)) (UniProt P32657). Description: ScCHD-1 Enzyme Inhibition Assay. Further: in the data most compounds retested in dose-response had high values. Format: functional. To be noted: 30 µM.

SMILES strings stand for the structures. For some of these results: Entries with a potency or affinity are not part of this list.

Chain of Chromo domain-containing protein 1 (Saccharomyces cerevisiae (strain ATCC 204508 / S288c) (Baker's yeast)) (P32657 whole entry, the tested form may be a part): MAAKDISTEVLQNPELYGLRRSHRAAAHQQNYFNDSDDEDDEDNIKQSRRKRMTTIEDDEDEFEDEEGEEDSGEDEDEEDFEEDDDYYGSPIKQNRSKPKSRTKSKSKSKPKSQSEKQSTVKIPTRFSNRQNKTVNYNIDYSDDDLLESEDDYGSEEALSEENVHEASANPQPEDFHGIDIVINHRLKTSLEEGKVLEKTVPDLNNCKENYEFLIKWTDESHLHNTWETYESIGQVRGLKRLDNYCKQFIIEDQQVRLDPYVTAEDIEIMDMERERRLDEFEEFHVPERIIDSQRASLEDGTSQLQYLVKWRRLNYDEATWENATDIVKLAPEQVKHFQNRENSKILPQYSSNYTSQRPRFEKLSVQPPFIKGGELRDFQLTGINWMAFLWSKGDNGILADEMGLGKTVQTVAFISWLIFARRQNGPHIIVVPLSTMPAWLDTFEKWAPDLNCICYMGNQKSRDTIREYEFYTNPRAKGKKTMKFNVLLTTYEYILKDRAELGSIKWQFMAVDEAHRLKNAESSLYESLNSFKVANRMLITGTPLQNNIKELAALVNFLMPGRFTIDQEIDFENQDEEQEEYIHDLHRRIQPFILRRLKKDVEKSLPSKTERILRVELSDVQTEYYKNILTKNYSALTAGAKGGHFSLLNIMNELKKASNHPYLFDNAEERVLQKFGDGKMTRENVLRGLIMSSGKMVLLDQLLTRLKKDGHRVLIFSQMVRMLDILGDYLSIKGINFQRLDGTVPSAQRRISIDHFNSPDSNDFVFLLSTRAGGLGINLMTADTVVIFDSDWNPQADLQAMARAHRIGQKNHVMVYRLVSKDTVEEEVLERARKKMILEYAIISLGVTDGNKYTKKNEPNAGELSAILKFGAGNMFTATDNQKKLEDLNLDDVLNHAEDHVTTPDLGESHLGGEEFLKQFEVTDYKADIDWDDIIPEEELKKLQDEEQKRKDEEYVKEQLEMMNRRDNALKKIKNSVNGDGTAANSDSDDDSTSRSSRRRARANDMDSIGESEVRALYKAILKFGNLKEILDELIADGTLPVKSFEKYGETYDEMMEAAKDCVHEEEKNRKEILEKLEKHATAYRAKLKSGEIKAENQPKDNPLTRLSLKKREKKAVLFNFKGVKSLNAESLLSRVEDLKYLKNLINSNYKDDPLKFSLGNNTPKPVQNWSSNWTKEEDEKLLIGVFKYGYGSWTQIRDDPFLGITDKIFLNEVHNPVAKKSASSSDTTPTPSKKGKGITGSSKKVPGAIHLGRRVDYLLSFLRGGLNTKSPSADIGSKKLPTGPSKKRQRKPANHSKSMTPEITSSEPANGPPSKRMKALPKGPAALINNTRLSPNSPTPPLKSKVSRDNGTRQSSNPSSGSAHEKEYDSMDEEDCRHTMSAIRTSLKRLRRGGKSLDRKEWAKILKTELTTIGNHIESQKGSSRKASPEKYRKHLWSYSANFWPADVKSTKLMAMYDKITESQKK
Chain of Protein translocase subunit SecA (Escherichia coli (strain K12)) (P10408 whole entry): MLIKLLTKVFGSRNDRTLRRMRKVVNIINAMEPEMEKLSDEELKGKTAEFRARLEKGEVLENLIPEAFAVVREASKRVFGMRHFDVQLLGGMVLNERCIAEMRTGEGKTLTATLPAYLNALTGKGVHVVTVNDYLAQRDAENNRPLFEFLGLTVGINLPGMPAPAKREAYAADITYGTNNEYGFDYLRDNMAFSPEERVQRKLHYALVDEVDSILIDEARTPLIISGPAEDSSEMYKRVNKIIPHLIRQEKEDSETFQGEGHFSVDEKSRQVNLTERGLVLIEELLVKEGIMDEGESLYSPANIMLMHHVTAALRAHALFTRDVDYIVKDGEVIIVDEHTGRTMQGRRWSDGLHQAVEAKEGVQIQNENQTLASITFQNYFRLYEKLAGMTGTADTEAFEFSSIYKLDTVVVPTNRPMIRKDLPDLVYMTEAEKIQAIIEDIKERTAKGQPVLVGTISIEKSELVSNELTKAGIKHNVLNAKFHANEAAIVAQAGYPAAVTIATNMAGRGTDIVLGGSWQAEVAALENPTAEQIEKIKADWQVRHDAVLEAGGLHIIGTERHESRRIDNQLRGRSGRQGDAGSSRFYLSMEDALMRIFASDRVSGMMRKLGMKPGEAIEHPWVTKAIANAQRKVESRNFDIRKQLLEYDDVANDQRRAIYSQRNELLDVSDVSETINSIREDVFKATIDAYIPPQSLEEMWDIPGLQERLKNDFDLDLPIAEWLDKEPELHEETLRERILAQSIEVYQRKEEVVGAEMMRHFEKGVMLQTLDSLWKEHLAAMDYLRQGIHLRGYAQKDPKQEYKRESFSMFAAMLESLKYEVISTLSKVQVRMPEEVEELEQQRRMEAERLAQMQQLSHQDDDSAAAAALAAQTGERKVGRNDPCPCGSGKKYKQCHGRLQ
Chain of Sialic acid-binding Ig-like lectin 9 (Homo sapiens) (Q9Y336 whole entry): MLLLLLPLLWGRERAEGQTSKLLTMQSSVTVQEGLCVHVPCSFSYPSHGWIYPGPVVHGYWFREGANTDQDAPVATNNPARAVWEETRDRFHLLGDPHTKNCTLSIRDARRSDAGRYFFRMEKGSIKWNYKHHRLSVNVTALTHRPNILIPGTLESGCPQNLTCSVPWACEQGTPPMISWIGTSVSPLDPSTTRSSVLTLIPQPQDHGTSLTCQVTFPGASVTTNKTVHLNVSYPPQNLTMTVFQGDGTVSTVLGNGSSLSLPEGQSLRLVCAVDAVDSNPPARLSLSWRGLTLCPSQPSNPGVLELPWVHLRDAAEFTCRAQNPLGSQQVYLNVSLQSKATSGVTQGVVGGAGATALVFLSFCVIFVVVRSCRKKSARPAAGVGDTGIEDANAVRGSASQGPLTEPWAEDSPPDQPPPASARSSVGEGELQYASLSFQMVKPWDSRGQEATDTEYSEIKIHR

Consider `O=C1CC2(CCCCC2)CC(=O)N1CC(O)COCc1ccc(Cl)cc1` (stereo unspecified), for which the Percent Effect in experiment [1] was -4.15%; in experiment [2] it was -10.8%; in experiment [3], -0.127%; in experiment [4], -2.3%; in experiment [5] it was -1.66%; in [6], -0.744%. Besides, the Percent Effect in experiment [7] is -2.66%; in experiment [8], 2.65%; in experiment [9], -2.15%; in experiment [10], -6.17%; in [11], 6.87%.

As to `Cn1c(Cn2cccn2)nnc1C1CCN(Cc2cccnc2N)CC1`, the Percent Effect was -8.22% in [1]; 1.39% in [2]; -1.91% in [3]; -4.65% in [4]; -3.4% in [5]; 0.883% in [6]. Further, the Percent Effect in [7] is 3.86%; in experiment [8], 12.7%; in experiment [9] it was -1.05%; in [10] it was 0%; in experiment [11], 0.423%.

For the compound `c1cc(-c2cnccn2)cc(-c2ccn(CCN3CCCC3)n2)c1`, the Percent Effect was -2.8% in [1]; -21.6% in experiment [2]; 3.09% in experiment [3]; 2.06% in experiment [4]; -1.54% in experiment [5]; -10.9% in [6]. The Percent Effect in experiment [7] was 6.9%; in experiment [8] it was 0.332%; in experiment [9] it was 14.3%; in [10] it was 7.32%; in [11], -0.216%.

On to `O=C(CCNc1ncccn1)NCCc1ccn(-c2ccccc2)n1`, for which the Percent Effect in [1] was -3.96%; in [2] it was 21.5%; in experiment [3] it was -1.83%; in [4] it was -7.45%; in experiment [5] it was 4.82%; in experiment [6], 0.215%. Besides, the Percent Effect in [7] is 15.4%; in experiment [8] it was -2.32%; in [9] it was 6.25%; in experiment [10], 20.2%; in experiment [11] it was -24.6%.

Regarding `COc1ccc(CNC(=O)NCc2c(C)cc(C)[nH]c2=O)cc1`, the Percent Effect in [1] is -5.07%; in [2], 13.2%; in experiment [3], -3.13%; in experiment [4], 12.1%; in [5], 0.84%; in [6], -5.04%. In addition, the Percent Effect in experiment [7] is 6.18%; in [8], -18.2%; in experiment [9] it was 3.45%; in [10] it was 13.6%; in experiment [11] it was 3.42%.

For the compound `O=C(c1cnco1)N1C[C@@H]2CC[C@H](Oc3ccccc3F)[C@@H]2C1`, the Percent Effect in experiment [1] is -8.63%; in experiment [2], -6.76%; in experiment [3] it was 3.39%; in [4], -7.43%; in experiment [5], -3.16%; in experiment [6], -2.09%. The Percent Effect is 3.74% in experiment [7]; 25.5% in experiment [8]; -4.3% in [9]; -9.09% in experiment [10]; -6.6% in experiment [11].

For the compound `CCN1CCOC(CNCc2ccccc2OCC(=O)N(C)C)C1` (stereo unspecified), the Percent Effect was -1.78% in experiment [1]; 0% in experiment [2]; -9.78% in experiment [3]; 0.0919% in [4]; 8.31% in experiment [5]; -2.88% in [6]. The Percent Effect in experiment [7] is -4.32%; in experiment [8], -7.21%; in experiment [9], 1.48%; in experiment [10], 13.6%; in [11], -2.56%.

For the compound `CC(=O)N(Cc1ncc(C)o1)C1CCN(Cc2ccncc2Cl)C1` (stereo unspecified), the Percent Effect in [1] is -2.28%; in [2], 15.6%; in experiment [3] it was -3.8%; in experiment [4] it was -0.636%; in experiment [5] it was 3.62%; in [6], 1.05%. The Percent Effect in experiment [7] is 11.2%; in experiment [8] it was -2.79%; in experiment [9] it was 11.4%; in [10] it was 30.6%; in experiment [11], -18.4%.

As for `Cc1nc(N2CCCC2)nc2c1CCN(C(=O)C1CCCC1)CC2`, the Percent Effect in [1] is -2.37%; in experiment [2], 4%; in experiment [3], 0.866%; in [4], 2.33%; in experiment [5], -3.54%; in [6], -4.4%. The Percent Effect in [7] was 15.2%; in experiment [8], -11.3%; in experiment [9], 9.52%; in [10], 10.3%; in experiment [11], -6.44%.

On to `Cc1cc(NC(=O)NCCc2cccs2)n(C)n1`, for which the Percent Effect in experiment [1] was 0.534%; in experiment [2], 4.17%; in experiment [3] it was -1.97%; in experiment [4], -7.64%; in experiment [5], -8.65%; in [6], 4.42%. For the same compound, the Percent Effect was 23.3% in [7]; -9.88% in experiment [8]; 0% in experiment [9]; 5.13% in experiment [10]; -0.833% in experiment [11].

For `CCNC(=O)c1nnn(Cc2ccccc2)c1OC`, the Percent Effect in [1] is -3.93%; in [2], 1.33%; in experiment [3], 3.51%; in experiment [4], 5.7%; in experiment [5] it was -0.197%; in experiment [6], -8.63%. The Percent Effect was 7.95% in experiment [7]; -9.5% in experiment [8]; 5.29% in experiment [9]; 7.69% in experiment [10]; -2.11% in experiment [11].
